From the OligoGym collection

These sequences were tested against FAM73A (assay: pooled miR-30 sensor sort-seq; sequence = guide strand). Conditions: shRNA.
Also: reference of the scale not given here.

Row | Sequence | sensor-assay potency score (higher = more potent)
1 | TTGAATAGCGCACCTTCTCAAA | -1.12
2 | TTCTGTTTCAGCACCGACCAAC | -0.471
3 | TTGAACCTTTGTCTGATGCTGC | 0.182
4 | TAATATCATCTTCATCTGCTTT | -0.807
5 | AACAACTTGAACCTTTGTCTGA | -0.33
6 | TACTGGAACAACTTGAACCTTT | 0.0533
7 | TAGCATAGTTACAAACTTGAGA | -0.258
8 | TATCTTTATCAATATCATCAGC | -1.22
9 | TTAAGTATAAGTTCTCTGGAGT | -0.00837
10 | TGTACTTGAATAGCGCACCTTC | 0.381

These sequences were tested against FAM75A3 in the same assay as above. Conditions: shRNA.

Row | Sequence | sensor-assay potency score (higher = more potent)
11 | TTCGTCCTGAAGCTGCATCAGA | -0.939
12 | TTCACTAACAACCTCCTCCATA | -0.534
13 | TGGTGATTCGTCCTGAAGCTGC | -1.37
14 | AAATTCACTAACAACCTCCTCC | 0.396
15 | TGATTCGTCCTGAAGCTGCATC | -0.869
16 | TAAACTTCTCACTCTTGTGAAT | -1.14
